Test results taken from ChEMBL document CHEMBL3988442, “University of Dundee, Small-Polar-MMV Screening Library” (2021).
About 13,000 (27%) of roughly 48,000 compounds showed an effect of 50% or more. Some of the results follow.

Tested on: Wolbachia pipientis
Test: Anti-Wolbachia Cell-Based Screen
Assay type: functional
Set-up: scale not given: in the data most compounds retested in dose-response had high values
Conditions: 5 µM

SMILES | Percent Effect
O=C(NCc1nc(C2CCCCC2)no1)C1CC(=O)N(C2CC2)C1 (stereo not given) | -21.27%
CCCN1CCC(NCc2cccc(CN3CCOC(C)C3)c2)CC1 (stereo not given) | 27.7%
COc1ccccc1-n1c(CC(C)C)nnc1SCC(=O)O | -51.76%
CCC[C@@H]1CN(Cc2ccc(C(F)(F)F)nc2)C[C@H]1C(=O)O | 8.814%
CCC(CNS(C)(=O)=O)Oc1ccccc1F (stereo not given) | -7.569%
Cc1cc(CC(=O)N(C)Cc2cccc(OC(C)C)c2)n[nH]1 | 0.9226%
Cc1ccc(-c2nc(C(=O)N(C)CC(=O)N(C)C)cs2)c(C)c1 | -25.77%
Cc1nc(C2CCCN(C(=O)c3cnc(C)s3)C2)no1 (stereo not given) | -5.153%
CC(=O)N1CCN(C(=O)CNc2c(C)cccc2OC(F)F)CC1 | -9.064%
CNC(=O)C1CCN(Cc2nc(-c3ccc(SC)cc3)oc2C)C1 (stereo not given) | 1.342%
Cc1noc(C)c1C(=O)N(C)C(C)c1ccc(S(C)(=O)=O)cc1 (stereo not given) | -13.22%
Cn1c(=O)c2c(n3ncnc13)NC(=O)CC2c1cccc(Br)c1 (stereo not given) | 114.2%
Cc1ccccc1N1CCN(C(=O)Cn2ccnc2)CC1=O | -5.789%
O=C(CC1CC1)N1CCC2(CC1)C(=O)NCCN2Cc1ccccc1 | -11.42%
CC(C)C(=O)N1CCCC([C@@H]2C[C@H](C(F)F)n3ncnc3N2)C1 (stereo not given in full) | 140.3%
O=C(NCC(O)c1ccsc1)Nc1cccs1 (stereo not given) | 136.4%
CCc1nc(CN(C)C2CCN(CC(=O)N3CCOCC3)C2)no1 (stereo not given) | 114.4%
CC(=O)c1cc(CN2C[C@@H](CN3CCC(O)CC3)[C@@H](CO)C2)n(C)c1 | 12.27%
C=Cn1ncc(CN2C[C@@H]3CCCN3C[C@H]2Cc2ccccc2)c1C | 116.6%
Cc1ccc(N2CC[C@H]3OCC[C@@]3(C(=O)N(C)C)C2)nn1 | 116.6%
Cc1cc(C(C)C(=O)N2CCCN(Cc3cscn3)CC2)c(C)o1 (stereo not given) | -21.53%
CN(C)S(=O)(=O)NCC1(c2ccccc2Br)CC1 | -6.253%

SMILES | Percent Effect
CC1CN(Cc2cccc(C#N)c2)CCN1c1ccc2nncn2n1 (stereo not given) | -2.779%
O=C(NC1CCOCC1)C1CC(=O)N(Cc2ccccn2)C1 (stereo not given) | -4.932%
COc1ccc(CN2CCOC[C@H]2c2nc(-c3ccncc3)c[nH]2)cc1 | -8.206%
Cn1ccnc1CN1CCCN(C(=O)C2(C#N)CCCCC2)CC1 | -11.9%
O=S(=O)(Nc1cnn(C2CCOCC2)c1)c1ccc2c(c1)CCO2 | -1.173%
CCCc1noc(CN2CCC(N(C)Cc3nnc(C4CC4)o3)C2)n1 (stereo not given) | 109.8%
CC1(Cc2ccc3c(c2)OCO3)CCCN(S(=O)(=O)N2CCOCC2)C1 (stereo not given) | -4.077%
CC(C)N(C)S(=O)(=O)N(Cc1cccs1)CC1CCCO1 (stereo not given) | 1.212%
CNC(=O)CN1CCOCC2(CCCN(Cc3ccsc3)C2)C1.O=C(O)C(F)(F)F.O=C(O)C(F)(F)F (stereo not given) | 99.42%
Cc1cc(Nc2ncccn2)nc(C2CCCN(CCO)C2)n1 (stereo not given) | 168.6%
CC(C)Nc1ncnc2c1CCN(c1cc(C(F)(F)F)ncn1)CC2 | -0.2205%
CCC1=NC2(CCC(C(=O)Nc3ccc(C)nc3)CC2)C(=O)N1C (stereo not given) | 107.3%
Cc1nccn1-c1ccc(CNS(=O)(=O)N2CCCCC2C)cn1 (stereo not given) | 6.496%
COc1cc(C)c(C)cc1S(=O)(=O)NCC(O)c1cccn1C (stereo not given) | -4.325%
COc1ccc(C2(NC(=O)CCn3cncn3)CCCCC2)cc1 | -6.832%
Cn1ncc2c(NC3CCCN(C(=O)C4CC4)C3)nc(C(C)(C)C)nc21 (stereo not given) | 108.6%
CN(C)C(=O)COC[C@@]12CCC[C@@H]1CN(C1CCC1)C2.O=C(O)C(F)(F)F | 4.654%
Cc1cc2ccccc2n1CCC(=O)N1CCCC(O)(CN(C)C)CC1 (stereo not given) | -7.968%
CCn1cc(NC(=O)C2CCN(CC(=O)NCC(C)C)CC2)cn1 | 118.6%
Cc1n[nH]cc1CNc1ccc2c(c1)N(C(=O)OC(C)(C)C)CCC2 | -11.3%
O=c1c(-c2ccnc(N3CCC[C@H]3CO)n2)cnc2sccn12 | 102.3%
CC1CCN(c2cc(-n3cnc(C(=O)N4CCSCC4)c3)ncn2)CC1 | 13.65%

SMILES | Percent Effect
Cc1csc(CNC(=O)NCC(O)c2ccc(F)cc2)n1 (stereo not given) | 8.268%
CNC(=O)C(CC(C)C)NC(=O)c1cccc(-c2nc(C)cs2)c1 (stereo not given) | 8.267%
CO[C@@H]1CCN(C(=O)Cc2cccc(F)c2)[C@H]1Cc1cccnc1.O=C(O)C(F)(F)F | 114.6%
O=C(O)C(F)(F)F.O=S(=O)(C1CC1)N1CCc2ncnc(-c3ccncc3)c2CC1 | -12.42%
CC(C)(NS(C)(=O)=O)C(=O)NCc1cccc(Br)c1 | -10.37%
CCN(C(=O)CSc1ccc(C(F)(F)F)cn1)C1CC1 | -14.79%
CNC(=O)c1ccc(-c2ccccc2)n1C | -8.126%
O=C(NCCNc1ncccn1)N1CC=C(c2ccccc2)CC1 | 13.59%
O=C(CCC(=O)N1CCCC1c1cccs1)N1CCc2sccc2C1 (stereo not given) | 12.25%
CS(=O)(=O)N1CCCC12CCN(Cc1nccs1)CC2.O=C(O)C(F)(F)F | -14.48%
CC(=O)N1Cc2ccccc2C[C@H]1C(=O)N(C)CCc1ccccn1 | -17.28%
Cc1nn(C)c(Cl)c1C(=O)NCC(c1ccsc1)N(C)C (stereo not given) | -1.114%
COCCNC(=O)NC(c1ccccc1)c1ccccc1OC (stereo not given) | 3.321%
COCCN1CCc2cc(C(=O)NC(C)C)c(NCC(C)C)nc2CC1.O=C(O)C(F)(F)F.O=C(O)C(F)(F)F | 1.817%
O=C(c1cc(CC2(NCc3ccccc3)COC2)no1)N1CCCCC1 | 5.452%
Cc1ccc(-c2nc(CN3CCn4c(C)nnc4C3)cs2)o1 | 51.15%
CCOc1ccccc1CSCCn1nc2ccccn2c1=O | -0.2652%
Cc1nc2n(n1)CC(NCCCc1nc(-c3cccs3)no1)CC2 (stereo not given) | -18.09%
CCNC(c1cccnc1)c1ccc(F)c(F)c1 (stereo not given) | -4.502%
CC(Nc1cccc(COCc2ccco2)c1)C(=O)NC(N)=O (stereo not given) | 118%
O=C(O)C(F)(F)F.O=S(=O)(C1CC1)N1CCOCC2(CCN(c3ccccn3)C2)C1 (stereo not given) | 8.73%
